Rows were chosen to be rich in hits. Some 4.1% of all compounds tested hit in one or more screens of this group.
CFTR F508del cor: CFTR F508del correction in bronchial cells | 350,000 compounds, 0.36% hits | CFBE cells, YFP halide quenching; stimulated with forskolin plus potentiator P3; % fluorescence drop versus neutral controls | activity (quench increase), % at 7.58 µM;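 active means mean added fluorescence quench of at least 8% versus neutral control, with both replicates also reaching 8%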;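 further: cells transiently co-express mutant CFTR-F508del with the halide-sensitive YFP; corrector assay measuring rescue of mutant channel to the surface after 24 h compound exposure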
ALR inh: human ALR oxidase inhibition via reduced H2O2; P55789; purified ALR, DTT oxidation, H2O2 HRP-luminol luminescence; inhibition, % (concentration not given with the values); 290,000 compounds, 3.8% hits;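 active means mean replicate inhibition above about 79%, with every replicate also reaching it, limit read from the data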
Target sequence (P55789 whole entry, looked up): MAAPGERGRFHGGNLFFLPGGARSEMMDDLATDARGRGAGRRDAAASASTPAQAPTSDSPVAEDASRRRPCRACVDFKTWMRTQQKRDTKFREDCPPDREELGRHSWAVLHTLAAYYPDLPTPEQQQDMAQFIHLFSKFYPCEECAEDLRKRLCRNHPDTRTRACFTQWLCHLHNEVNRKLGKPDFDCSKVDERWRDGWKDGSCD
CASP6 VEID inh: caspase-6 (human) enzyme inhibition; P55212; purified caspase-6, Z-VEID-R110 cleavage fluorescence; inhibition, % at 12.5 µM; 350,000 compounds, 0.53% hits;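 active means mean inhibition across replicates at least about 35%, with every replicate also reaching that limit, limit read from the data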;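 further: 0% = median of neutral control wells and 100% = no fluorescence left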
PglD inh: blocks C. jejuni PglD acetyltransferase activity | purified PglD enzyme, DTNB colorimetric CoA detection | inhibition, % at 12.5 µM | 360,000 compounds, 0.098% hits | AID 602405; in the data active means inhibition above about 16%, passing the limit was not always enough
NSD2 HMT inh: inhibitors of human histone methyltransferase NSD2. O96028. NSD2 peptide methylation, AlphaScreen, 120 min. inhibition, % at 12.5 µM. 310,000 compounds, 0.54% hits. AID 743445; in the data active means inhibition above about 50%
Env fusion inh: blocks HIV Env-driven cell-cell fusion | HeLa-JRFL Env/CEM21 cell fusion, luciferase | AID 651610 | 360,000 compounds, 1.1% hits | inhibition, % at 12.3 µM;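 active means mean replicate inhibition score of at least 50 and every replicate individually at or above 50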;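 further: 0% = plate neutral controls and 100% = maraviroc near 300 nM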
The depositor's hits bear a star; / = no result shown; [ ] = remark or other dose.

SMILES	CFTR F508del cor	ALR inh	CASP6 VEID inh	PglD inh	NSD2 HMT inh	Env fusion inh
Cc1ccc(NN=C2c3ccccc3-c3ccccc32)cc1	/	89*	/	/	0	8
CCC(CC)C(=O)OCC(=O)Nc1cccc(S(=O)(=O)N(C)c2ccccc2)c1	1	-11	/	/	-4	7
O=C(CSc1nnc(CNc2ccc(F)cc2)o1)N1c2ccccc2Sc2ccccc21	/	-3	/	-6	-3	64*
Cc1ccc(-n2[nH]c(C)c(/C=N/NC(=O)c3ccc(O)cc3O)c2=O)cc1	/	94*	/	-11	1	/
COc1cc(/C=C2\SC(=S)N(NC(=O)c3ccncc3)C2=O)ccc1O	13*	99*	4	/	/	9
COc1ccc2nc(SCC(=O)NCc3ccc(F)cc3)[nH]c2c1	1	1	1	8	0	2
CC(=O)OC1c2ccccc2C(=O)N1c1ccccc1C (stereo unspecified)	0	-32	-1	4	/	77*
c1ccc(NNC2=NCCS2)cc1	1	91*	/	-5	3	9
COCCOC(=O)C1=C(C)NC(=O)NC1c1ccco1 (stereo unspecified)	-1	-5	14	2	3	1
C[C@H]1CN([C@@H](C)CO)C(=O)c2ccccc2-c2ccccc2CO[C@@H]1CN(C)Cc1cccnc1	1	/	-1	-1	/	43[16.7 µM]
CC(=O)c1ccc(NC(=O)CSc2ccc(-c3sc(C)nc3C)nn2)cc1	1	99*	2	6	-3	-39
COP(=O)(OC)c1ccc(NCc2cc(O)ccc2O)cc1	5	/	53*	/	26	11
C[C@H](CO)N1C[C@H](C)[C@H](CN(C)Cc2cccc(F)c2)OCc2ccccc2-c2ccccc2C1=O	2	/	/	/	/	75*[16.7 µM]
CCOC(=O)/C(=N/Nc1ccccc1OC)N1CCCc2ccccc21	0	71	-6	/	-3	15
COc1ccc2cc(C3CC=C(CO)CN3S(=O)(=O)c3ccccc3[N+](=O)[O-])n(C(=O)OC(C)(C)C)c2c1 (stereo unspecified)	0	/	-1	/	-2	65*
COc1ccc2c3c(n(C)c2c1)[C@H](CO)N(S(C)(=O)=O)CC31CN(C(=O)C2CCCC2)C1	1	/	-3	/	/	/
C[C@@H]1CN([C@H](C)CO)C(=O)c2cc(NC(=O)Nc3ccc(F)cc3)ccc2O[C@@H](C)CCCCO[C@@H]1CN(C)Cc1ccc(C(F)(F)F)cc1	-2	/	0	-3	/	57*[16.7 µM]
CC(C)(C)n1nnnc1C(c1ccncc1)N1CCN(c2ccc(O)cc2)CC1 (stereo unspecified)	/	98*	/	/	-1	/
Cn1c(-c2sc3ccccc3c2Cl)n[nH]c1=S	/	97*	/	0	2	16
COc1ccc2c3c([nH]c2c1)[C@@H](CO)N(C)CC31CCN(C(=O)c2cccnc2)CC1	1	/	/	/	/	/
C[C@H](CO)N1C[C@H](C)[C@@H](CN(C)S(=O)(=O)c2ccc(Cl)cc2)Oc2ccc(NC(=O)C3CCCCC3)cc2CC1=O	0	/	2	0	/	21[16.7 µM]
S=c1[nH]nc(-c2ccc(Cl)cc2)n1-c1ccc2c(c1)OCCO2	/	57	/	/	3	11
CCOC(=O)c1c(NC(=O)C2CCCCC2C(=O)O)sc2c1CCCCC2 (stereo unspecified)	0	25	6	/	/	4
O=C(c1ccc(-n2cncn2)c([N+](=O)[O-])c1)N1CCN(S(=O)(=O)c2ccc(Br)cc2)CC1	4	-6	5	4	2	11
O=C(NC1=NCCS1)c1sc2cc(F)ccc2c1Cl	/	99*	/	/	1	-12
COc1ccc2c(c1)CC/C(=C\Nc1ccc3c(c1)OCO3)C2=O	2	-32	-3	2	-3	/
CCOC(=O)c1ccc(NC(=O)CSc2nc(C)cc(=O)[nH]2)cc1	/	99*	/	-1	/	/
COCCn1c(SCC(=O)Nc2ccc(F)cc2)nc2c([nH]c3ccccc32)c1=O	-3	58	-2	-1	-1	9
COc1ccc(CN(C)C[C@@H]2OCCCC[C@@H](C)Oc3ccc(NC(=O)Nc4ccc(C(F)(F)F)cc4)cc3C(=O)N([C@@H](C)CO)C[C@H]2C)cc1	-3	/	0	-2	/	58*[16.7 µM]

Screening results deposited in PubChem by Broad Institute.
